# Experimental data from PMC8384837, “Expanding the binding specificity for RNA recognition by a PUF domain”.
# Numbering of substitutions follows the chain as printed.
# Tests used:
# Test in all cases: yeast three-hybrid, YBZ-1, SC-Leu-His + 0.5 mM 3-AT, 4 days
# Settings in all cases: tags: N-Gal4 AD-HA kept; label: inside an RPR1-promoter hybrid RNA with tandem MS2 sites; ssRNA
# PUM1 PUF domain R8-RHY = PUM1 PUF domain R8-RHY (Homo sapiens, UniProt Q14671 828-1176, N1122R;Y1123H;Q1126Y)
# In short: (§1)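 Pumilio-1 PUF domain libraries, randomized at the three base-contacting residues of each repeat, were co-expressed with matching RNA elements from a centromeric plasmid in strain YBZ-1, which carries a LexA–MS2 coat fusion and a HIS3 reporter. Transformants grew for four days on SC-Leu (input) or on SC-Leu-His + 0.5 mM 3-AT (selection), and the repeat regions were PCR-amplified and Illumina-sequenced. The interaction score is the log change in variant frequency from input to selection. That logarithm is base 2, with a pseudocount of 1 where a variant was absent.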
# PUM1 PUF domain R1-RLQ = PUM1 PUF domain R1-RLQ (Homo sapiens, UniProt Q14671 828-1176, S863R;R864L)
# In short: as §1
# PUM1 PUF domain R4-DHG = PUM1 PUF domain R4-DHG (Homo sapiens, UniProt Q14671 828-1176, N971D;Q975G)
# In short: as §1
# PUM1 PUF domain R6-VWL = biological target: T1, PUM1 PUF domain R6-VWL (Homo sapiens, UniProt Q14671 828-1176, N1043V;Y1044W;Q1047L)
# T1 sequence: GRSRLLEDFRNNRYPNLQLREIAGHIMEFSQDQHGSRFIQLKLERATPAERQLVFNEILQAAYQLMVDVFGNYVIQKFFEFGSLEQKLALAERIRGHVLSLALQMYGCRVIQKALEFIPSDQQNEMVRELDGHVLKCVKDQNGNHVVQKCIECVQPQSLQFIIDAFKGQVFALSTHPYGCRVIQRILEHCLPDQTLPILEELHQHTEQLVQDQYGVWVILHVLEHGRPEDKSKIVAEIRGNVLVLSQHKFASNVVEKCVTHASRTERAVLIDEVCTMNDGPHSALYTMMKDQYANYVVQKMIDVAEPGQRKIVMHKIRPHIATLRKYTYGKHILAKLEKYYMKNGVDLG
# In short: as §1
# PUM1 PUF domain R6-LWL = biological target: T2, PUM1 PUF domain R6-LWL (Homo sapiens, UniProt Q14671 828-1176, N1043L;Y1044W;Q1047L)
# T2 sequence: T1 sequence with V216L
# In short: as §1
# PUM1 PUF domain R4-PHA = PUM1 PUF domain R4-PHA (Homo sapiens, UniProt Q14671 828-1176, N971P;Q975A)
# In short: as §1
# PUM1 PUF domain R5-PRI = PUM1 PUF domain R5-PRI (Homo sapiens, UniProt Q14671 828-1176, C1007P;Q1011I)
# In short: as §1
# PUM1 PUF domain R4-AMC = PUM1 PUF domain R4-AMC (Homo sapiens, UniProt Q14671 828-1176, N971A;H972M;Q975C)
# In short: as §1
# PUM1 PUF domain R5-RRG = PUM1 PUF domain R5-RRG (Homo sapiens, UniProt Q14671 828-1176, C1007R;Q1011G)
# In short: as §1
# PUM1 PUF domain R6-VWT = biological target: T3, PUM1 PUF domain R6-VWT (Homo sapiens, UniProt Q14671 828-1176, N1043V;Y1044W;Q1047T)
# T3 sequence: T1 sequence with L220T
# In short: as §1
# PUM1 PUF domain R5-SHL = PUM1 PUF domain R5-SHL (Homo sapiens, UniProt Q14671 828-1176, C1007S;R1008H;Q1011L)
# In short: as §1
# PUM1 PUF domain R3-YYG = PUM1 PUF domain R3-YYG (Homo sapiens, UniProt Q14671 828-1176, C935Y;R936Y;Q939G)
# In short: as §1
# PUM1 PUF domain R6-IFT = biological target: T4, PUM1 PUF domain R6-IFT (Homo sapiens, UniProt Q14671 828-1176, N1043I;Y1044F;Q1047T)
# T4 sequence: T1 sequence with V216I, W217F, L220T
# In short: as §1
# PUM1 PUF domain R6-EWL = biological target: T5, PUM1 PUF domain R6-EWL (Homo sapiens, UniProt Q14671 828-1176, N1043E;Y1044W;Q1047L)
# T5 sequence: T1 sequence with V216E
# In short: as §1
# PUM1 PUF domain R5-FRG = PUM1 PUF domain R5-FRG (Homo sapiens, UniProt Q14671 828-1176, C1007F;Q1011G)
# In short: as §1
sequence,measurement,setting,value
GGCUAGAACUAGUGGAUCCCCCGGCGCCCGGCGGCUCGAGCCCGGGUAAGCGUAAAUAGUCUGCAUGCCGCCGGGCGCCAUGCCUGCAGGUCGACUCUAGAAAACAUG,binding signal,PUM1 PUF domain R8-RHY,4.97 log2 enrichment (interaction score)
GGCUAGAACUAGUGGAUCCCCCGGCGCCCGGCGGCUCGAGCCCGGGUAAGUGUAAAUUGUCUGCAUGCCGCCGGGCGCCAUGCCUGCAGGUCGACUCUAGAAAACAUG,binding signal,PUM1 PUF domain R1-RLQ,4.94 log2 enrichment (interaction score)
GGCUAGAACUAGUGGAUCCCCCGGCGCCCGGCGGCUCGAGCCCGGGUAAGUGUAAAUAGUCUGCAUGCCGCCGGGCGCCAUGCCUGCAGGUCGACUCUAGAAAACAUG,binding signal,PUM1 PUF domain R4-DHG,3.07 log2 enrichment (interaction score)
same,binding signal,PUM1 PUF domain R6-VWL,4.01 log2 enrichment (interaction score)
same,binding signal,PUM1 PUF domain R6-LWL,3.89 log2 enrichment (interaction score)
same,binding signal,PUM1 PUF domain R4-PHA,6.46 log2 enrichment (interaction score)
same,binding signal,PUM1 PUF domain R5-PRI,4.45 log2 enrichment (interaction score)
same,binding signal,PUM1 PUF domain R4-AMC,3.21 log2 enrichment (interaction score)
same,binding signal,PUM1 PUF domain R5-RRG,2.29 log2 enrichment (interaction score)
same,binding signal,PUM1 PUF domain R6-VWT,1.67 log2 enrichment (interaction score)
same,binding signal,PUM1 PUF domain R5-SHL,2.34 log2 enrichment (interaction score)
same,binding signal,PUM1 PUF domain R3-YYG,4.58 log2 enrichment (interaction score)
GGCUAGAACUAGUGGAUCCCCCGGCGCCCGGCGGCUCGAGCCCGGGUAAGUGAAAAUAGUCUGCAUGCCGCCGGGCGCCAUGCCUGCAGGUCGACUCUAGAAAACAUG,binding signal,PUM1 PUF domain R6-VWT,6.13 log2 enrichment (interaction score)
same,binding signal,PUM1 PUF domain R6-IFT,4.79 log2 enrichment (interaction score)
same,binding signal,PUM1 PUF domain R6-EWL,7.27 log2 enrichment (interaction score)
GGCUAGAACUAGUGGAUCCCCCGGCGCCCGGCGGCUCGAGCCCGGGUAAGUGUACAUAGUCUGCAUGCCGCCGGGCGCCAUGCCUGCAGGUCGACUCUAGAAAACAUG,binding signal,PUM1 PUF domain R4-PHA,5.37 log2 enrichment (interaction score)
same,binding signal,PUM1 PUF domain R4-AMC,2.52 log2 enrichment (interaction score)
GGCUAGAACUAGUGGAUCCCCCGGCGCCCGGCGGCUCGAGCCCGGGUAAGUGUGAAUAGUCUGCAUGCCGCCGGGCGCCAUGCCUGCAGGUCGACUCUAGAAAACAUG,binding signal,PUM1 PUF domain R5-RRG,1.66 log2 enrichment (interaction score)
GGCUAGAACUAGUGGAUCCCCCGGCGCCCGGCGGCUCGAGCCCGGGUAAGUGUUAAUAGUCUGCAUGCCGCCGGGCGCCAUGCCUGCAGGUCGACUCUAGAAAACAUG,binding signal,PUM1 PUF domain R5-FRG,2.88 log2 enrichment (interaction score)
same,binding signal,PUM1 PUF domain R5-RRG,4.55 log2 enrichment (interaction score)
same,binding signal,PUM1 PUF domain R5-SHL,2.85 log2 enrichment (interaction score)
